Source: PubChem BioAssay (Tox21)
Records with an inconclusive call do not appear. Active and inactive are the calls of the source. Unless noted, the call rests on the fitted dose curve; in most records, active means well fitted curve in the direction sought with a large enough effect in the repeat runs; inconclusive means weak or mixed curves; inactive means no such curve, though single readings can be large; an effect the other way counts as inactive or inconclusive.

What was measured:
[1] = biological target: Thyrotropin receptor (Homo sapiens) (UniProt P16473); experiment: qHTS assay to identify small molecule agonists of the thyroid stimulating hormone receptor (TSHR) signaling pathway (AID 1224843; calls by dose curve; further: nearly all actives have a fitted effect of over 45% in size)
Thyrotropin receptor (Homo sapiens), sequence (P16473 whole entry, looked up): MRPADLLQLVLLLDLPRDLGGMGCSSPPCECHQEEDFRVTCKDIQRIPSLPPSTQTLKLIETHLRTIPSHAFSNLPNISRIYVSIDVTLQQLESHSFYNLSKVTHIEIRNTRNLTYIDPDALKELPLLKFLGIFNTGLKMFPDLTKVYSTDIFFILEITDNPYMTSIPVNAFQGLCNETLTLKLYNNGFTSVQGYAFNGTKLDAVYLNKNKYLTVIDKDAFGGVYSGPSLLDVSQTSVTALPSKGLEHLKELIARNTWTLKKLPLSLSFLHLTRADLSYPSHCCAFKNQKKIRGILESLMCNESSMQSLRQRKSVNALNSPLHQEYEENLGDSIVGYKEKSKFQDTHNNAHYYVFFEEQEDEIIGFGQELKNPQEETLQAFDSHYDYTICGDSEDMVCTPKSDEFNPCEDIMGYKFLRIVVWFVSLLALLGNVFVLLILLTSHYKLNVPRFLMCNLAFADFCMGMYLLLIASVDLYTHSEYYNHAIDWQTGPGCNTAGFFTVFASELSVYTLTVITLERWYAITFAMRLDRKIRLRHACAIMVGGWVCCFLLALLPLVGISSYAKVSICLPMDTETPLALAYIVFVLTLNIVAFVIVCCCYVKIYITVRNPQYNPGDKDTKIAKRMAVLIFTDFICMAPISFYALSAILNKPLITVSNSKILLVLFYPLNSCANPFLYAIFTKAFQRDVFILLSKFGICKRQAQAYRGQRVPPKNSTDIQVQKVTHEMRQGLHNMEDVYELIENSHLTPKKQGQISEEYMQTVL
Procedure, shortened: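 Agonist activity read as cAMP rise via d2/cryptate HTRF competition, 1 h room-temperature detection, in HEK293 cells expressing TSHR. Fifteen-point titrations, each run in triplicate, with a 30 min room-temperature incubation beforehand.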

[2] = qHTS assay to identify small molecule agonists of the hypoxia (HIF-1) signaling pathway - cell viability counter screen (AID 1224844; calls by dose curve; further: nearly all actives have a fitted effect of over 50% in size)
Procedure, shortened: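 HRE-bla ME-180; 0.5% dFBS; cpd 17 h, 37C, 5% CO2; CellTiter-Glo lum., 30 min RT, post-FRET read, same wells.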

[3] = qHTS assay to identify small molecule agonists of H2AX (AID 1224845; active means well fitted activation curve with a large enough effect in the signal ratio in the repeat runs, not every such curve was filed as active; the % refers to the signal ratio)
Procedure, shortened: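 Phospho-H2AX Ser139 measured by HTRF (ex 320 nm; em 665 and 620 nm) after 24 hr antibody incubation. Compounds, 15 concentrations, 0.76% DMSO, were applied to CHO-K1 cells for 3hr at 37C before lysis.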

[4] = qHTS assay to identify small molecule agonists of the hypoxia (HIF-1) signaling pathway (AID 1224846; active means well fitted activation curve with a large enough effect in the signal ratio in the repeat runs, not every such curve was filed as active; the % refers to the signal ratio)
Procedure, shortened: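 Reporter induction in HRE-bla ME-180 cells is taken as agonism: cells sit 5 hrs after plating, receive compounds or DMSO only, incubate 17 hrs at 37C under 5% CO2, and are loaded with CCF4-AM for beta-lactamase FRET measurement.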

[5] = qHTS assay to identify small molecule agonists of H2AX - cell viability counter screen (AID 1224847; calls by dose curve; further: top concentration of the series differs between compounds; nearly all actives have a fitted effect of over 30% in size)
Procedure, shortened: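 We seed wild-type CHO-K1 cells overnight, treat them for 3 hr at 37C with compounds in 15-concentration series, and quantify remaining viability by CellTiter-Glo luminescence.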

[6] = qHTS assay to identify small molecule antagonists of the estrogen related receptor (ERR) signaling pathway from Tox21 library (AID 1224848); further: nearly all actives have a fitted effect of over 50% in size
Procedure, shortened: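 Luciferase luminescence (ONE-Glo, 30 min room temperature) was the read-out. Cells of the NTP-supplied ERR line, 2,000 per well, were given 6 h at 37 C before compound addition in DMSO and 18 h exposure at 37 C.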

[7] = qHTS assay to identify small molecule agonists of the estrogen related receptor (ERR) signaling pathway from Tox21 library (AID 1224849; calls by dose curve; further: nearly all actives have a fitted effect of over 15% in size); settings: ERR reporter cell line, ONE-Glo luciferase, 18 h; at 92.4 µM (top of the series) unless noted
Procedure, shortened: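 Tox21 compounds tested for ERR agonism in an NTP reporter cell line: 18 h treatment at 37 C, then ONE-Glo luminescence.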

[8] = qHTS RealTime-Glo MT Cell Viability Assay in HepG2 cells - 24 hour (AID 1224867); further: nearly all actives have a fitted effect of over 50% in size
Procedure, shortened: (§1)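 Compound treatment began 5 h after plating HepG2 cells (600/well) with NanoLuc luciferase and prosubstrate. Plates stayed at 37 C for 40 h; luminescence was captured at six time points, 0 h through 40 h.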

[9] = qHTS RealTime-Glo MT Cell Viability Assay in HEK293 cells - 32 hour (AID 1224868); further: top concentration of the series differs between compounds; nearly all actives have a fitted effect of over 50% in size
Procedure, shortened: (§2)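 Quantitative high-throughput screen of the Tox21 10K library in HEK293: cells and RealTime-Glo reagents plated together, compound added at 5 h, luminescence monitored through 40 h at 37 C.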

[10] = A CellTox Green Cytotoxicity Assay to monitor cytotoxicity in HEK293 cells - 0 hour (AID 1224869); further: nearly all actives have a fitted effect of over 50% in size
Procedure, shortened: (§3)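 Tox21 screen in HEK293: membrane-impermeant cyanine dye fluoresces on binding dead-cell DNA; compound pinned 5 h post-seeding, plates held at 37 C, signal read repeatedly through 40 h.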

[11] = qHTS RealTime-Glo MT Cell Viability Assay in HepG2 cells - 40 hour (AID 1224870); further: nearly all actives have a fitted effect of over 50% in size
Procedure, shortened: (§4)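 Real-time viability: cells seeded at 600 per well together with NanoLuc and cell-permeant prosubstrate, compounds added after 5 h incubation. Luminescence tracked at 0, 8, 16, 24, 32 and 40 h of exposure.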

[12] = A CellTox Green Cytotoxicity Assay to monitor cytotoxicity in HEK293 cells - 40 hour (AID 1224871); further: nearly all actives have a fitted effect of over 45% in size
Procedure, shortened: as §3

[13] = qHTS RealTime-Glo MT Cell Viability Assay in HEK293 cells - 16 hour (AID 1224872)
Procedure, shortened: as §2

[14] = qHTS RealTime-Glo MT Cell Viability Assay in HepG2 cells - 8 hour (AID 1224873); further: nearly all actives have a fitted effect of over 55% in size
Procedure, shortened: as §4

[15] = qHTS RealTime-Glo MT Cell Viability Assay in HEK293 cells - 40 hour (AID 1224874); settings: RealTime-Glo luminescence; max response: stronger effect = lower value; further: nearly all actives have a fitted effect of over 50% in size
Procedure, shortened: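 HEK293 + NanoLuc + prosubstrate, 600 cells/well; 5 h, 37 C/5% CO2; compound 23 nL in DMSO by pintool; 37 C; luminescence read at 0, 8, 16, 24, 32 and 40 h time points.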

[16] = A CellTox Green Cytotoxicity Assay to monitor cytotoxicity in HEK293 cells - 24 hour (AID 1224875); further: nearly all actives have a fitted effect of over 45% in size
Procedure, shortened: as §3

[17] = A CellTox Green Cytotoxicity Assay to monitor cytotoxicity in HepG2 cells - 16 hour (AID 1224876); further: nearly all actives have a fitted effect of over 45% in size
Procedure, shortened: (§5)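 Measurements at 0, 8, 16, 24, 32 and 40 h of treatment captured CellTox Green fluorescence in HepG2 cells that had been co-plated with reagent and preincubated 5 h at 37 C/5% CO2.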

[18] = qHTS RealTime-Glo MT Cell Viability Assay in HepG2 cells - 32 hour (AID 1224877); further: nearly all actives have a fitted effect of over 55% in size
Procedure, shortened: as §1

[19] = A CellTox Green Cytotoxicity Assay to monitor cytotoxicity in HepG2 cells - 24 hour (AID 1224878); further: nearly all actives have a fitted effect of over 45% in size
Procedure, shortened: as §5

[20] = A CellTox Green Cytotoxicity Assay to monitor cytotoxicity in HepG2 cells - 40 hour (AID 1224879); further: nearly all actives have a fitted effect of over 40% in size
Procedure, shortened: as §5
On the % scale 0 is the no-effect control and ±100 the full control effect.

COC(=O)c1ccccc1CS(=O)(=O)NC(=O)Nc1nc(OC)cc(OC)n1
inactive: Potency [1] | Potency [2] | outcome [3] | outcome [4] | Potency [5] | Potency [6] | activity change, positive = activation [7] -0.138% | Potency [8] | Potency [9] | outcome [10] | Potency [11] | Potency [12] | Potency [13] | outcome [14] | max response [15] 1.53% | Potency [16] | Potency [17] | Potency [18] | Potency [19]

CCC1(c2ccccc2)C(=O)N(COC)C(=O)N(COC)C1=O
inactive: Potency [1] | Potency [2] | outcome [3] | outcome [4] | Potency [5] | Potency [6] | activity change, positive = activation [7] 4.72% [at 42.5 µM] | Potency [8] | Potency [9] | outcome [10] | Potency [11] | Potency [12] | Potency [13] | outcome [14] | max response [15] 2.07% | Potency [16] | Potency [17] | Potency [18] | Potency [19] | Potency [20]

O=C(Cl)c1ccccc1
inactive: Potency [1] | Potency [2] | outcome [3] | outcome [4] | Potency [5] | Potency [6] | activity change, positive = activation [7] 7.58% | Potency [8] | outcome [10] | Potency [11] | Potency [12] | outcome [14] | max response [15] -3.78% | Potency [16] | Potency [17] | Potency [18] | Potency [19] | Potency [20]

C=CCCC#N
inactive: Potency [1] | Potency [2] | outcome [3] | outcome [4] | Potency [5] | Potency [8] | Potency [9] | outcome [10] | Potency [11] | Potency [12] | Potency [13] | outcome [14] | max response [15] 6.33% | Potency [16] | Potency [17] | Potency [18] | Potency [19]

Nc1c(Cl)c(F)nc(OCC(=O)O)c1Cl
inactive: Potency [1] | Potency [2] | outcome [3] | outcome [4] | Potency [5] | Potency [6] | activity change, positive = activation [7] 0.0677% | Potency [8] | Potency [9] | outcome [10] | Potency [11] | Potency [12] | Potency [13] | outcome [14] | max response [15] 2.97% | Potency [16] | Potency [17] | Potency [18] | Potency [19] | Potency [20]

c1ccc2c(c1)CCNC2
inactive: Potency [1] | Potency [2] | outcome [3] | outcome [4] | Potency [5] | Potency [6] | activity change, positive = activation [7] -19.6% | Potency [8] | outcome [10] | Potency [11] | Potency [12] | outcome [14] | Potency [16] | Potency [17] | Potency [18] | Potency [19]

Cc1ccc(Cl)c(O)c1
inactive: Potency [1] | Potency [2] | outcome [3] | outcome [4] | Potency [5] | Potency [6] | activity change, positive = activation [7] 6.81% [at 42.5 µM] | Potency [8] | Potency [9] | outcome [10] | Potency [11] | Potency [12] | Potency [13] | outcome [14] | Potency [16] | Potency [17] | Potency [18] | Potency [19] | Potency [20]

COc1ccc(C=O)cc1O
inactive: Potency [1] | Potency [2] | outcome [3] | outcome [4] | Potency [5] | Potency [6] | activity change, positive = activation [7] 2.88% | Potency [8] | Potency [9] | outcome [10] | Potency [11] | Potency [12] | Potency [13] | outcome [14] | Potency [16] | Potency [17] | Potency [18] | Potency [19] | Potency [20]

CCCC(C)(COC(N)=O)COC(N)=O
inactive: Potency [1] | Potency [2] | outcome [3] | outcome [4] | Potency [5] | Potency [6] | activity change, positive = activation [7] 0.442% | Potency [8] | Potency [9] | outcome [10] | Potency [11] | Potency [12] | Potency [13] | outcome [14] | max response [15] 2.95% | Potency [16] | Potency [17] | Potency [18] | Potency [19] | Potency [20]

C=CCC1(C(C)CC)C(=O)NC(=O)NC1=O (centres undefined)
inactive: Potency [1] | Potency [2] | outcome [3] | outcome [4] | Potency [5] | Potency [8] | Potency [9] | outcome [10] | Potency [11] | Potency [12] | Potency [13] | outcome [14] | max response [15] 5.74% | Potency [16] | Potency [17] | Potency [18] | Potency [19] | Potency [20]

CCOC(=O)N(C)N=O
inactive: Potency [1] | Potency [2] | outcome [3] | outcome [4] | Potency [5] | Potency [6] | activity change, positive = activation [7] -2.98% | Potency [8] | Potency [9] | outcome [10] | Potency [11] | Potency [12] | Potency [13] | outcome [14] | max response [15] 1.11% | Potency [16] | Potency [17] | Potency [18] | Potency [19] | Potency [20]

CON(C)C(=O)Nc1ccc(Br)c(Cl)c1
inactive: Potency [1] | Potency [2] | outcome [3] | outcome [4] | Potency [5] | Potency [6] | activity change, positive = activation [7] 0.491% | Potency [8] | outcome [10] | Potency [11] | Potency [12] | outcome [14] | Potency [16] | Potency [17] | Potency [18] | Potency [19] | Potency [20]

COc1cccc(C=O)c1
inactive: Potency [1] | Potency [2] | outcome [3] | outcome [4] | Potency [5] | Potency [6] | activity change, positive = activation [7] 0.51% | Potency [8] | outcome [10] | Potency [11] | Potency [12] | Potency [13] | outcome [14] | max response [15] -0.107% | Potency [16] | Potency [17] | Potency [18] | Potency [19] | Potency [20]

COP(=O)(OC)O/C(C)=C/C(=O)N(C)C
inactive: Potency [1] | Potency [2] | outcome [3] | outcome [4] | Potency [5] | Potency [6] | activity change, positive = activation [7] -0.44% | Potency [8] | outcome [10] | Potency [11] | Potency [12] | outcome [14] | Potency [16] | Potency [17] | Potency [18] | Potency [19] | Potency [20]
